Shown is part of a subset that was picked to be rich in hits.
ST2 IL33 inh: inhibitors of human ST2 (IL1RL1) binding to IL-33, primary screen, biochemical, AlphaLISA | 78,000 compounds, 2.3% hits | Interleukin-1 receptor-like 1 (Homo sapiens), Q01638 | AlphaLISA ST2-Fc/biotin-IL-33 interaction, 1 h | inhibition, % for hits at 17 µM | AID 1259354, 2018; in the data active = inhibition above about 30%
Target sequence (Q01638 whole entry, looked up): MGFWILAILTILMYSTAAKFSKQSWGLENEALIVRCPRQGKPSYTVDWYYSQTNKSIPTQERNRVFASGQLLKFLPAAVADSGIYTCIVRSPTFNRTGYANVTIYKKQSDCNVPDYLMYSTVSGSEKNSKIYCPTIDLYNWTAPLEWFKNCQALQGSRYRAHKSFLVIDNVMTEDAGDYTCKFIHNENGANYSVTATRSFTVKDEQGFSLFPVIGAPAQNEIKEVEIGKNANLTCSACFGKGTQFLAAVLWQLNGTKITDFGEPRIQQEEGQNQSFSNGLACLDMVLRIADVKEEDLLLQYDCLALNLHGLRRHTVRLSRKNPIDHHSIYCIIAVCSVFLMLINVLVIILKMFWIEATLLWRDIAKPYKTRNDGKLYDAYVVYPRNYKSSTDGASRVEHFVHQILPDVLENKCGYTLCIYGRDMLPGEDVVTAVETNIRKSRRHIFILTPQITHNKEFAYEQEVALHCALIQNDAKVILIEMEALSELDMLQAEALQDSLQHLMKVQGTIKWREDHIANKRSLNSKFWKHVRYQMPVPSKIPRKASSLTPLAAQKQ
* hit, by the source's call.

What do the screens show for `CC(=O)Nc1ccc(Cl)c(C(=O)Nc2cnc3n2CCCC3)c1`?
ST2 IL33 inh: inactive

What do the screens show for `Cc1cccc(Nc2nnc(-c3ccc(C)c(S(=O)(=O)NCCO)c3)c3ccccc23)c1`?
ST2 IL33 inh: inactive

What do the screens show for `Cc1ccc([N+](=O)[O-])cc1N1C(=O)CC(Nc2ccc(N3CCOCC3)cc2)C1=O` (configuration not stated)?
ST2 IL33 inh: 52%*

Results for CCCCNc1nc2c(c(=O)n(C)c(=O)n2C)n1Cc1cccc(Cl)c1 ?
ST2 IL33 inh: inactive

How did O=C1Nc2cc(Cl)c(Cl)cc2N(O)N1c1ccccc1F do in these assays?
ST2 IL33 inh: inactive

How did COc1ccc(I)cc1S(=O)(=O)n1nnc2ccccc21 do in these assays?
ST2 IL33 inh: inactive

How did COc1ccc(CNc2ccc3c(c2)ncn3C2CCCCC2)cc1OC do in these assays?
ST2 IL33 inh: 33%*

What do the screens show for `CCCCNC(=O)c1cc2cc3cc(OC)ccc3nc2s1`?
ST2 IL33 inh: inactive

Results for O=C(N[C@H]1CCN2C(=O)N(c3ccc(OC(F)(F)F)cc3)C(=O)[C@@H]2C1)c1ccncc1 ?
ST2 IL33 inh: inactive

How did CC1(C)OC(=O)C(=CNc2ccc(C(=O)O)cc2)C(=O)O1 do in these assays?
ST2 IL33 inh: inactive

What do the screens show for `CCSc1nnc2n(C)c(=O)c3c(n12)-c1ccccc1CC31CCCCC1`?
ST2 IL33 inh: inactive

What do the screens show for `CC1CC(C)CN(C(=O)c2sc3ccccc3c2Cl)C1` (configuration not stated)?
ST2 IL33 inh: inactive

What do the screens show for `O=C(c1ccccc1Cl)N1CCN(c2ccc([N+](=O)[O-])c(N3CCOCC3)c2)CC1`?
ST2 IL33 inh: inactive

How did Cc1cccc(-c2nnc(-c3cccc(C)c3)o2)c1 do in these assays?
ST2 IL33 inh: inactive

Results for COc1ccc(C[C@@H]2NC(=O)[C@@H]3C[C@@H](NC(=O)Nc4cccc(SC)c4)CCN3C2=O)cc1 ?
ST2 IL33 inh: 33%*

What do the screens show for `COc1ccccc1NS(=O)(=O)c1cc([N+](=O)[O-])ccc1C`?
ST2 IL33 inh: inactive

What do the screens show for `COc1ccc(CCN=CC2=C(O)CC(c3ccccc3)CC2=O)cc1OC` (configuration not stated)?
ST2 IL33 inh: inactive

How did COc1ccc(C(=O)Nc2c3c(nn2-c2ccc(C)cc2)CS(=O)C3)c(OC)c1 (configuration not stated) do in these assays?
ST2 IL33 inh: inactive

What do the screens show for `CCCNCc1ccc(-c2ccnc3[nH]ccc23)cc1`?
ST2 IL33 inh: inactive

How did N#C/C(=C\c1ccccc1[N+](=O)[O-])c1nc(-c2ccccc2)cs1 do in these assays?
ST2 IL33 inh: 50%*

How did Cn1c(=O)c(/C=C/c2cccs2)nc2ccccc21 do in these assays?
ST2 IL33 inh: 36%*

How did COC(=O)[C@@H]1Cc2ncn(Cc3ccc(Cl)cc3)c2CN1Cc1ccc(F)cc1 do in these assays?
ST2 IL33 inh: inactive

How did CCSCCNc1nc(-c2cccnc2)nc2c1cnn2C do in these assays?
ST2 IL33 inh: inactive

Results for COc1ccc(C2SCCN2S(=O)(=O)c2ccc(Cl)cc2)cc1 (configuration not stated) ?
ST2 IL33 inh: inactive

How did Cc1ccccc1C1CCCN1C(=O)c1cccc(NCC(=O)O)c1 (configuration not stated) do in these assays?
ST2 IL33 inh: inactive

Results for O=C(Nc1cnn(-c2ccc(C(=O)N3CCOc4ccccc4C3)cc2)c1)c1cccnc1 ?
ST2 IL33 inh: inactive

How did Cc1ccc(Cl)cc1NC(=O)NCCc1nc2cccnc2n1-c1ccccc1 do in these assays?
ST2 IL33 inh: inactive

What do the screens show for `O=C1c2cccc([N+](=O)[O-])c2C(=O)N1C1C(=O)N(c2ccc(Cl)cc2)C1c1ccc(F)cc1` (configuration not stated)?
ST2 IL33 inh: 41%*

What do the screens show for `C=CCN1C(=Nc2cccnc2)SCC1(O)c1ccccc1` (configuration not stated)?
ST2 IL33 inh: 53%*

Results for CCSc1nc2c(c(=O)[nH]1)C(c1ccc(O)cc1)C1=C(CC(C)(C)CC1=O)N2 (configuration not stated) ?
ST2 IL33 inh: inactive

How did CCN(CC)CCNC(=O)CCCn1c(=O)[nH]c2ccc(Br)cc2c1=O do in these assays?
ST2 IL33 inh: inactive

How did O=C(O)CCCC(=O)N1N=C(c2ccc(Br)cc2)CC1c1ccc(Cl)cc1 (configuration not stated) do in these assays?
ST2 IL33 inh: inactive

How did CC1=NN(c2cccc(Cl)c2)C(=O)/C1=C\c1ccc(C)cc1 do in these assays?
ST2 IL33 inh: 30%*

What do the screens show for `COc1ccccc1-c1cc(C(F)(F)F)nc(S(C)(=O)=O)n1`?
ST2 IL33 inh: inactive

What do the screens show for `CC(C)CC(NC(=O)C1(C(F)(F)F)CC1)c1nnc2n1CCNCC2` (configuration not stated)?
ST2 IL33 inh: inactive

What do the screens show for `CN1C[C@@H](NC(=O)c2ccc3c(c2)OCO3)C[C@H]1c1nc(-c2cccnc2)no1`?
ST2 IL33 inh: inactive

How did C=CCCCCC(=O)Nc1ccc(I)cc1 do in these assays?
ST2 IL33 inh: inactive

What do the screens show for `CN(C)c1cc(N(C)CC2CC(=O)N(C(C)(C)C)C2)ncn1` (configuration not stated)?
ST2 IL33 inh: inactive

Results for CC(Cc1c[nH]c2ccccc12)NC(N)=O (configuration not stated) ?
ST2 IL33 inh: inactive

What do the screens show for `COc1ccc(/C=C2/C(=O)N(c3ccc(Cl)c(Cl)c3)N=C2C)cc1Br`?
ST2 IL33 inh: inactive

Results for Cc1cccc(C)c1NC(=O)CSc1nnc(-c2ccccc2)c(-c2ccccc2)n1 ?
ST2 IL33 inh: inactive

How did CNCc1cn(C[C@H]2O[C@@H](CC(=O)NCc3ccc(OC)cc3)[C@H](O)[C@@H]2O)nn1 do in these assays?
ST2 IL33 inh: inactive

Results for CCCc1nc2oc3c(-c4ccccc4)c(C(=O)O)c(C)nc3c2c2c1COC(C)(C)C2 ?
ST2 IL33 inh: inactive

What do the screens show for `Cc1ccc2nc(-c3ccco3)c(Nc3ccccc3)n2c1`?
ST2 IL33 inh: inactive

How did O=[N+]([O-])c1ccccc1OCCCN1CCCCC1 do in these assays?
ST2 IL33 inh: inactive

What do the screens show for `COc1ccc(OCCOc2ccc(OC)cc2)cc1`?
ST2 IL33 inh: inactive

Results for O=S(=O)(c1ccc(-c2ccccc2)cc1)N1CCSC1c1ccccc1 (configuration not stated) ?
ST2 IL33 inh: inactive

What do the screens show for `O=C(c1cc2cc3ccc(Cl)cc3nc2o1)N1CCN(c2ccccc2F)CC1`?
ST2 IL33 inh: inactive

What do the screens show for `COc1cc(/C=C2\SC(N)=NC2=O)cc(OC)c1O`?
ST2 IL33 inh: inactive

What do the screens show for `COc1cc(/C=C2/SC(=Nc3ccccc3Cl)NC2=O)cc(OC)c1`?
ST2 IL33 inh: inactive

How did CCc1ncc(CN2CCC(O)(c3cccc(C(F)(F)F)c3)CC2)cn1 do in these assays?
ST2 IL33 inh: inactive

Results for Cc1ccc(S(=O)(=O)N2CCSC2c2ccc(Br)cc2)cc1 (configuration not stated) ?
ST2 IL33 inh: 70%*

How did CCC(=O)N1c2ccc(S(=O)(=O)NCc3ccccn3)cc2CC1C (configuration not stated) do in these assays?
ST2 IL33 inh: inactive

Results for CCOc1cc(C2Oc3nc(SC)nnc3-c3ccccc3N2C(C)=O)ccc1OC (configuration not stated) ?
ST2 IL33 inh: inactive

Results for C=C(C)COc1ccccc1C(=O)NCCc1c(C)n[nH]c1C ?
ST2 IL33 inh: inactive

Results for CCOC(=O)C1C(=O)C=C(c2cccs2)CC1c1ccc(OC)c(OC)c1 (configuration not stated) ?
ST2 IL33 inh: inactive

What do the screens show for `Nc1ccc(-c2nnc(-c3ccc(N)cc3)o2)cc1`?
ST2 IL33 inh: 37%*

How did Cc1nn(-c2ccccc2)c2c1C(c1ccc([N+](=O)[O-])o1)C(C#N)=C(N)O2 (configuration not stated) do in these assays?
ST2 IL33 inh: 39%*

What do the screens show for `Cc1ccc(NS(=O)(=O)c2ccc([N+](=O)[O-])cc2)cc1`?
ST2 IL33 inh: inactive

Results for Cc1cccn2c(=O)c3cc(C(=O)N4CCCCCC4)n(C)c3nc12 ?
ST2 IL33 inh: inactive

Results for COc1ccc(NC(=O)CC(C)c2ccccc2)c(OC)c1 (configuration not stated) ?
ST2 IL33 inh: inactive

Screening results: PubChem BioAssay, Paczesny and Yang Labs, IUPUI and University of Michigan
